Assay outcomes: PubChem BioAssay, National Center for Advancing Translational Sciences (NCATS)
In the library only some 9.9% were active in any assay of this set; here they are far more common.
HPGD inh: HPGD (human) dehydrogenase inhibition | P15428 | 150,000 tested, 4.3% active | AID 894 | Potency, µM, actives largely listed as inhibitors | purified HPGD, NADH fluorescence kinetic, PGE2 substrate; active means well fitted inhibition curve with a large enough effect, not every such curve was filed as active; inconclusive means small, poorly fitted or top-dose-only effect, or another doubt; inactive means no such curve, though single readings can be large or run the other way
Target sequence (P15428 whole entry, looked up): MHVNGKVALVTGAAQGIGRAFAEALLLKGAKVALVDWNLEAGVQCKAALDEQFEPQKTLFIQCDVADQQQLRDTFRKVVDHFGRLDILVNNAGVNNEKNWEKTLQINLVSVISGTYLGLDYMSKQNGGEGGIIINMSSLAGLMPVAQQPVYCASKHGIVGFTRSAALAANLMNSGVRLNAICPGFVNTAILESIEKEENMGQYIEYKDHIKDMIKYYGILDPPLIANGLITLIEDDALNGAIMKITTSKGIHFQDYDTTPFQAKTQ
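NADH formation kinetics: reaction with 30 uM PGE2 and 1 mM NAD+ (final), 20 nM enzyme, Tris-HCl pH 8 with Tween 20, after 15 min compound preincubation at room temperature. Fluorescence change, last versus first of five reads.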
Tau fluor counter: counter-screen for tau fibril formation inhibitors. tau K18 P301L Alexa594 fluorescence, heparin fibrillization. Potency, µM (highest dose often 57.7 µM). 280,000 tested, 0.93% active. AID 1463; further: nearly all actives have a fitted effect of over 55% in size
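Human tau K18 P301L (15 uM unlabeled, 0.24 uM Alexa 594-labeled) in 100 mM sodium acetate pH 7 with 20 uM heparin, 6 hr at 37 C. ThT 30 uM added, 1 hr ambient; Alexa 594 FP and total fluorescence read at 555/632 nm.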
Tau FP inhib: blocks human tau fibril formation measured by polarization; P10636; Potency, µM (titrated, usually from 57.7 µM), hits mostly inhibitors; 280,000 tested, 0.39% active; K18 P301L tau heparin fibrillization, Alexa594 FP, 6 h; further: nearly all actives have a fitted effect of over 55% in size
Target sequence (P10636 561-689 P618L limits assumed): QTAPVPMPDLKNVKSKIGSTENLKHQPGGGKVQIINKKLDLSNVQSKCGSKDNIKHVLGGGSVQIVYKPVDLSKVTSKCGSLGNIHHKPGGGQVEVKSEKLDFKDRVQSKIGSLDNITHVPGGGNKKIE
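Quantitative HTS format: compounds meet 15 uM recombinant K18 P301L tau and Alexa 594-tau tracer in 100 mM sodium acetate pH 7; 20 uM heparin triggers fibrillization at 37 C over 6 hr; FP gives the signal.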
ALDH1A1 block: inhibitors of human aldehyde dehydrogenase 1A1. P00352. Purified ALDH1A1, NADH fluorescence, propionaldehyde substrate. Potency, µM (titrated, usually from 75.3 µM), hits mostly inhibitors. 220,000 tested, 7.3% active. AID 1030; active means well fitted inhibition curve with a large enough effect, not every such curve was filed as active; inconclusive means small, poorly fitted or top-dose-only effect, or another doubt; inactive means no such curve, though single readings can be large or run the other way
JMJD2E inh: blocks human JMJD2E demethylase activity | B2RXH2 | JMJD2E catalytic domain, FDH-coupled NADH fluorescence (FDH is formaldehyde dehydrogenase) | Potency, µM (top dose mostly 57.1 µM), actives largely listed as inhibitors | 230,000 tested, 1.6% active; active means well fitted inhibition curve with a large enough effect, not every such curve was filed as active; inconclusive means small, poorly fitted or top-dose-only effect, or another doubt; inactive means no such curve, though single readings can be large or run the other way; further: nearly all actives have a fitted effect of over 50% in size
Target sequence (B2RXH2 1-337 limits assumed): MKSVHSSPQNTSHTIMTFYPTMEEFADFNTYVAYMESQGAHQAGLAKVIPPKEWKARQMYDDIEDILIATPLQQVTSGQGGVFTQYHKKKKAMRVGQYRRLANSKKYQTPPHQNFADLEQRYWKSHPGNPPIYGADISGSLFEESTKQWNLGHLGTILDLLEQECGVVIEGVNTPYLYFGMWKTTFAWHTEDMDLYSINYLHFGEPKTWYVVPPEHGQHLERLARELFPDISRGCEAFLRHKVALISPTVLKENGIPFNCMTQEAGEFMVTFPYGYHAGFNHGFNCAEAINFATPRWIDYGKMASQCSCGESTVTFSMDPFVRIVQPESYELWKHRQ
Tau ThT inhib: inhibitors of human tau fibril formation, thioflavin T binding; Potency, µM (titrated, usually from 57.4 µM), actives largely listed as inhibitors; 270,000 tested, 2.1% active; AID 1460; recombinant tau K18 P301L (four-repeat tau fragment), heparin-induced fibrillization, ThT fluorescence; further: nearly all actives have a fitted effect of over 55% in size
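Heparin-induced (20 uM) aggregation of recombinant human K18 P301L tau, 15 uM unlabeled with 0.24 uM labeled, pH 7 acetate buffer, 6 hr at 37 C with compound. Fibrils quantified by 30 uM ThT fluorescence after 1 hr ambient incubation.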
Hits are given with their value; . = inactive; ? = inconclusive; / = no result given; ! = a repeat was not active; [ ] = another dose, or the depositor's remark. Unless noted, the call rests on the fitted dose curve; in most records, active means well fitted curve in the direction sought with a large enough effect; inconclusive means small, poorly fitted or top-dose-only effect, or another doubt; inactive means no such curve, though single readings can be large; an effect the other way counts as inactive or inconclusive.

SMILES	HPGD inh	Tau fluor counter	Tau FP inhib	ALDH1A1 block	JMJD2E inh	Tau ThT inhib
COc1ccc(-c2cc(C(=O)N3CCCc4ccccc43)no2)cc1	.	.	.	4µM	.	?
c1ccc2c(c1)CCN(Cc1nnnn1Cc1ccc3c(c1)OCO3)C2	.	.	.	?	.	.
COc1ccccc1-c1cn[nH]c1-c1ccc(OCc2ccc([N+](=O)[O-])cc2)cc1O	/	.	?	/	.	.
COc1cc(/C=C(\C#N)c2nc3ccccc3o2)ccc1O	/	?	?	/	.	7.9µM
O=C(CSc1ncc(-c2ccccc2)n1C1CCCC1)N1CCc2ccccc21	.	.	.	3.55µM	.	?
COc1ccc(Nc2cc(C)c3cc(NC(=O)Cc4c(F)cccc4Cl)ccc3n2)cc1	/	7.9µM[quencher]	?	/	/	?
CC(=O)Nc1c(C(=O)N2CCCCCC2)cnn1-c1ccccc1Cl	14.1µM	.	.	.	.	.
C(=N\NC1=Nc2cccc3cccc1c23)/c1ccccn1	/	?	.	.	?	2.8µM
COc1ccccc1NCC(O)Cn1c2ccccc2c2ccccc21 (stereo unspecified)	.	10µM[quencher]	?	.	.	?
O=C(Cc1ccc(Cl)cc1)Nc1ccc(C(=O)N2CCOCC2)cc1	/	.	.	.	.	.
Cc1nn(-c2ccccc2)c2c1C(c1ccc(Br)s1)C(C#N)=C(N)O2 (stereo unspecified)	/	?	.	3.2µM	.	?
COc1ccc(NC(=O)CC2C(=O)N(c3cccc(OC)c3)C(=O)N2CCC(C)C)cc1 (stereo unspecified)	.	.	.	.	.	.
O=C(CSc1nnc(-c2cccnc2)n1-c1ccc(SC(F)F)cc1)N1CCCc2ccccc21	.	.	.	20µM	.	.
Cc1cc(C=O)c(C)n1-c1ccc(N2CCCC2)c([N+](=O)[O-])c1	14µM	.	.	0.45µM	.	?
FC(F)Oc1ccc(NC(=S)NCc2ccccc2)cc1	.	.	.	.	.	.
O=[N+]([O-])c1cc(CN2CCCC2)c2cccnc2c1O	.	.	.	.	20µM	16µM
CCCCC#Cc1ccccc1CC(=O)Nc1ccccc1	.	.	.	.	?	?
O=C(Cn1ncc2c(=O)oc3ccccc3c21)Nc1cc(F)ccc1F	/	.	.	/	/	.
CCOC(=O)N/N=C1/C[C@@H](O)[C@@H](O)[C@@H]2[C@@H]3C(=O)N(Cc4ccc5c(c4)OCO5)C(=O)[C@H]3CC[C@H]12	/	.[11.6 µM]	.[11.6 µM]	.[13.5 µM]	/	.[11.5 µM]
CCNC(=S)Nc1scc(-c2ccccc2)c1C(=O)OCC	.	?	.	28.2µM	.	?
Oc1ccccc1/C=N/N1CCN(c2ccccn2)CC1	/	.	.	/	.	?
CC(=O)NCCOc1nc(N2CCCCC2)nc(N2CCCCC2)n1	/	.	.	?	.	.
Cc1[nH]n(-c2ccccc2)c(=O)c1/C=N/Nc1nncc(-c2ccccc2)n1	.	?	.	?	?	14µM
COc1ccc(CC(=O)Nc2ccc3nc(Nc4ccc(OC)cc4)cc(C)c3c2)cc1	/	3.5µM[quencher]	.	/	/	?
O=C(c1ccco1)N1CCCN(Cc2nc(-c3cccs3)no2)CC1	/	.	.	?	.	.
SMILES	HPGD inh	Tau fluor counter	Tau FP inhib	ALDH1A1 block	JMJD2E inh	Tau ThT inhib
O=C1/C(=C/c2cccs2)COc2ccccc21	25µM	.	.	.	.	?
CCn1c(C(C#N)/C(=N\S(=O)(=O)c2cccs2)c2ccccc2)nc2ccccc21 (stereo unspecified)	.	.	.	10µM	.	.
CSc1ccc(CN(C)CC(=O)Nc2c(F)cccc2F)cc1	/	.	.	?	?	.
Oc1ccc(Nc2nnc(-c3ccc(O)cc3)c3ccccc23)cc1	/	.	.	.	.	.
c1ccc(NCCCNc2ccccc2)cc1	.	.	?	20µM	.	?
O=C(Cc1n[nH]c(=O)[nH]c1=O)N/N=C/c1c(O)ccc2ccccc12	/	.	.	.	.	.
O=[N+]([O-])c1cc(C(F)(F)F)ccc1Sc1ccc2ccccc2n1	15.8µM	?	.	?	.	.
Cn1cccc1-c1nc2ccc(NC(=O)c3ccc([N+](=O)[O-])cc3)cc2[nH]1	.	?	.	.	.	1.3µM
Cc1ccc(C(=O)CN(Cc2ccccc2)C2=NCCS2)cc1	.	.	.	20µM	.	.
O=C(c1sccc1-n1cccc1)N1CCCC1	.	.	.	?	.	.
Cc1oc(-c2ccc(C(=O)Nc3ccc(F)cc3F)cc2)nc1COc1ccccc1	/	.	.	/	/	.
Cc1ccc2c(=O)cc(CSc3ccccc3)[nH]c2c1C	/	.	?	/	/	.
O=[N+]([O-])c1ccc(N2CCN(S(=O)(=O)Cc3ccccc3)CC2)cc1N1CCOCC1	.	.	.	?	.	?
CCOC(=O)c1ccc(N=c2ssnc2Cl)cc1	/	.	?	2µM	?	28µM
CCOCCCNS(=O)(=O)c1cc(Br)cc2c1N(C(=O)C1CC1)CC2	.	.	.	10µM	.	.
CCCn1c2ccccc2c2cnn(CC(=O)Nc3cc(OC)c(OC)c(OC)c3)c(=O)c21	/	.	.	/	/	.
Cc1nnc(NC(=O)C2CCCO2)s1 (stereo unspecified)	12.6µM	.	.	8.91µM	.	.
O=C(c1cc([N+](=O)[O-])ccc1N1CCCCC1)N1CCCCC1	?	.	.	20µM	.	.
CC(C)c1ccc(NC(=O)c2cccnc2)cc1	.	.	.	.	.	.
COc1ccc(CCNc2ncnc3c2c(-c2ccccc2)cn3-c2cccc(Cl)c2)cc1OC	/	.	.	/	/	.
CC(C)Oc1ccc(CNC(=O)c2ccc3nc(Cc4ccccc4)oc3c2)cc1	/	.	.	/	/	.
O=C(Nc1ccc2c(c1)OCCO2)c1cncc(Br)c1	.	.	.	.	.	.
Cc1cccc(-n2c(=S)[nH]c3sc4c(c3c2=O)CCc2ccccc2-4)c1	/	.	.	3.16µM	.	?
O=C(CCS(=O)(=O)CCN1CCOCC1)NCNC(=O)CCS(=O)(=O)CCN1CCOCC1	/	.[2.34 µM]	.	.	.	.
CCCCc1c2ccccc2nc2[nH]c3ccccc3c12	.	.	.	.	?	.
SMILES	HPGD inh	Tau fluor counter	Tau FP inhib	ALDH1A1 block	JMJD2E inh	Tau ThT inhib
Cc1ccsc1/C=N/n1c(-c2ccccc2)n[nH]c1=S	13µM	.	.	?	.	.
O=C(NCc1cccs1)C1CCC(CNS(=O)(=O)c2cccc3nsnc23)CC1 (stereo unspecified)	.	.	.	22.4µM	.	.
O=c1cnc2cncnc2n1Cc1ccc(F)cc1	/	/	/	10µM	/	/
COc1cc2[nH]c(=O)n(Cc3ccc(C(=O)NCc4ccccc4)cc3)c(=O)c2cc1OC	/	?	?	/	/	.
O=C(c1cnn2c1NC(c1ccco1)CC2C(F)(F)F)N1CCN(c2cccc(Cl)c2)CC1 (stereo unspecified)	.	.	.	3.16µM	.	?
COc1cccc(/C=N/NC(=O)c2c(-c3ccccc3)noc2C)c1O	.	.	.	.	31.6µM	.
COc1ccc(S(=O)(=O)N(CCc2ccccc2)CC(N)=O)cc1	/	.	.	7.9µM	.	.
